# Records with an inconclusive call do not appear. Calls of active or inactive are those of the source. Calls come from the whole dose curve; as a rule, active = well fitted activation curve with a large enough effect in the repeat runs; inconclusive = weak or mixed curves; inactive = flat fitted curve, though single readings scatter.
# Test: A CellTox Green Cytotoxicity Assay to monitor cytotoxicity in HEK293 cells - 40 hour (AID 1224871); note: nearly all actives have a fitted effect of over 45% in size
# Conditions: CellTox Green fluorescence; series mostly up to 76.8 µM; cytotoxicity increase: at the top concentration
# Text: National Center for Advancing Translational Sciences [NCATS]
# NIH Chemical Genomics Center [NCGC]
# U.S. Environmental Protection Agency [EPA]
# National Institutes of Environmental Health Sciences [NIEHS]
# National Toxicology Program [NTP]
# Cell-based models are critical for drug discovery. Determining the natural cytotoxic effects resulting from test compounds is an essential research activity. A CellTox Green Cytotoxicity Assay to monitor cytotoxicity in real time of continues cell culture during 40 hours of the compound treatment was used to screen Tox21 10K library compounds in Hek293 cells. CellTox Green Cytotoxicity Assay is a nonlytic, homogeneous, biofluorescent method to measure cytotoxicity in cell culture after experimental manipulation. The assay system uses a proprietary asymmetric cyanine dye that is excluded from viable cells but preferentially stains the dead cell's DNA. […] Viable cells produce no appreciable increases in fluorescence. Therefore, the fluorescence signal produced by the binding interaction with dead cell DNA is proportional to cytotoxicity.
# The mixture of Hek293 cell suspension and reagents were dispensed at 600cells/6 ul/well in 1536-well tissue culture treated black solid bottom plates using a Multidrop dispenser. After the assay plates were incubated at a 37 C/5% CO2 incubator for 5 hours, 23 nL of compounds dissolved in DMSO, positive and negative controls was transferred to the assay plate by a pintool work station. The plates were incubated at 37 C for 40 hours. The fluorescence intensity were measured at 0h, 8h, 16h, 24h, 32h and 40h time points using ViewLux plate reader during compound treatment.
# % is set by controls: 0 for no effect and ±100 for the full control effect; potency is the fitted concentration of half-maximal effect.
Compound,cytotoxicity increase,Potency
O=Cc1ccc(C(=O)O)cc1,-12.3% (inactive),
CC(=O)c1ccc(O)c(C(N)=O)c1,-22.3% [at 35.3 µM] (inactive),
C=CCON/C(CCC)=C1\C(=O)CC(C)(C)C(C(=O)OC)=C1O,3.01% (inactive),
COc1ccccc1N1CCN(CC(O)COc2cc(OC)c(OC)c(OC)c2)CC1 (stereo not given),-0.709% [at 35.3 µM] (inactive),
CC(CC(=O)Cl)CC(C)(C)C (stereo not given),5.3% (inactive),
O=C1c2ccccc2C(=O)N1CO,-3% (inactive),
COc1ccc2cc(CCC(C)=O)ccc2c1,-0.798% [at 35.3 µM] (inactive),
O=C(O)COc1ccc2ccccc2c1,0.823% (inactive),
NC[C@H]1O[C@H](O[C@H]2[C@H](O)[C@@H](O[C@H]3O[C@H](CO)[C@@H](O)[C@H](N)[C@H]3O)[C@H](N)C[C@@H]2N)[C@H](N)[C@@H](O)[C@@H]1O,-1.49% [at 15.8 µM] (inactive),
CCOC(=O)CN1CCCC1=O,-22% [at 35.3 µM] (inactive),
CCCc1ncc(C(=O)O)s1,0.922% [at 35.3 µM] (inactive),
N#Cc1ccccc1C#N,-5.45% (inactive),
C[C@@H]1NC(=O)[C@@H](N)CNC(=O)[C@H](C2CCNC(N)=N2)NC(=O)/C(=C/NC(N)=O)NC(=O)[C@H](CNC(=O)C[C@@H](N)CCCN)NC1=O (stereo not given in full),21.6% [at 0.29 µM] (inactive),
Cc1ccc(S(=O)(=O)NC(=O)NN2CC3CCCC3C2)cc1 (stereo not given),-32.6% [at 35.3 µM] (inactive),
Cc1cccc(N)n1,-11.9% (inactive),
CC(C)c1cc(C(C)C)cc(C(C)C)c1,-0.731% (inactive),
COC(C)(C)CC(C)=O,15.6% (inactive),
C=C(C)C(=O)OCCCC,-1.76% (inactive),
C=CCN1CCc2nc(N)sc2CC1,2.29% [at 35.3 µM] (inactive),
Cc1cc(C)c(C)c(C)c1,-1.82% (inactive),

Compound,cytotoxicity increase,Potency
CCCCCCCCOCCC#N,5.87% (inactive),
c1coc(Cn2cccc2)c1,1% (inactive),
CSC(=O)c1cccc2nnsc12,-12.9% (inactive),
CC(=O)Oc1ccc(C(C)=O)cc1,5.83% (inactive),
COC(=O)c1ccccc1Cl,-1.46% (inactive),
COc1cc(NS(=O)(=O)c2ccc(N)cc2)ncn1,-5.49% [at 35.3 µM] (inactive),
CC(=O)c1ccc2ccc3ccccc3c2c1,-13% (inactive),
O=S(=O)(O)c1cc(I)c(O)c2ncccc12,-1.97% [at 35.3 µM] (inactive),
CC(=O)Nc1ccc(S(=O)(=O)Nc2cc(C)on2)cc1,6.91% [at 35.3 µM] (inactive),
CC(=O)c1c(C)cc(C(C)(C)C)cc1C,,24.5 µM (active)
C[C@@H](CN1CC(=O)NC(=O)C1)N1CC(=O)NC(=O)C1,-0.586% [at 35.3 µM] (inactive),
Cc1ccc(O)c([N+](=O)[O-])c1,-0.485% (inactive),
CC/C=C\CCCCCCCCCCOC(C)=O,1.01% (inactive),
O=CN1CCCCC1,-3.48% (inactive),
CCCCc1ccc(Cl)cc1,-16.4% (inactive),
CC[C@@]1(c2ccccc2)NC(=O)N(C)C1=O,0.938% [at 35.3 µM] (inactive),
Cc1cc(N)no1,-4.39% (inactive),
CN1C(CCl)Nc2cc(Cl)c(S(N)(=O)=O)cc2S1(=O)=O (stereo not given),-21.3% [at 35.3 µM] (inactive),
CO/N=C(\C(=O)O)c1csc(NC(=O)CCl)n1,-5.58% [at 35.3 µM] (inactive),
N[C@H]1C(O)O[C@H](CO)[C@@H](O)[C@@H]1O (stereo not given in full),-2.36% [at 35.3 µM] (inactive),
